Measurements: PubChem BioAssay (Tox21)
Values joined by “and” are separate entries in the source; they are usually repeats but may differ in a detail not shown here. Equal values may be shown once. Results filed as inconclusive are left out. Some structures have more than one record in an assay (separate samples or runs), and their calls can disagree. Active and inactive are the calls of the source. The call rests on the fitted dose curve; in most records, active means well fitted curve in the direction sought with a large enough effect in the repeat runs; inconclusive means weak or mixed curves; inactive means no such curve, though single readings can be large; an effect the other way counts as inactive or inconclusive.

Key:
[1] = qHTS assay to identify small molecule antagonists of the glucocorticoid receptor (GR) signaling pathway - cell viability counter screen (AID 720693); further: nearly all actives have a fitted effect of over 55% in size
[2] = qHTS assay for identifying genotoxic compounds that show differential cytotoxicity against isogenic chicken DT40 cell lines with known DNA damage response pathways - wild type cell line (AID 743012); further: nearly all actives have a fitted effect of over 60% in size; further: potency means the concentration at half of the fitted maximal effect
Method in brief: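 Endpoint: CellTiter-Glo luminescence, 30 min RT. Cells: wild type DT40, 300/well. Exposure: compounds in DMSO, 40 h, 37 C/5% CO2, after ~0.5 h pre-incubation.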

[3] = qHTS assay for identifying genotoxic compounds that show differential cytotoxicity against isogenic chicken DT40 cell lines with known DNA damage response pathways - Rev3 mutant cell line (AID 743014); further: nearly all actives have a fitted effect of over 55% in size; further: potency means the concentration at half of the fitted maximal effect
[4] = qHTS assay for identifying genotoxic compounds that show differential cytotoxicity against isogenic chicken DT40 cell lines with known DNA damage response pathways - Rad54/Ku70 mutant cell line (AID 743015); further: nearly all actives have a fitted effect of over 60% in size; further: potency means the concentration at half of the fitted maximal effect
[5] = qHTS assay to identify small molecule antagonists of the androgen receptor (AR) signaling pathway - cell viability counter screen (AID 743033; further: nearly all actives have a fitted effect of over 45% in size)
[6] = qHTS assay to identify small molecule antagonists of the androgen receptor (AR) signaling pathway using the MDA cell line - cell viability counter screen (AID 743041; further: nearly all actives have a fitted effect of over 45% in size; further: potency means the concentration at half of the fitted maximal effect)
Method in brief: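 In this qHTS counter assay, fluorescence intensity after CellTiter-Fluor addition indicated viability of MDA-kb2 AR-luc cells given compounds and R1881 for 16 h at 37C.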

[7] = qHTS assay to identify small molecule antagonists of the thyroid receptor (TR) signaling pathway - cell viability counter screen (AID 743064); further: nearly all actives have a fitted effect of over 50% in size; further: potency means the concentration at half of the fitted maximal effect
Method in brief: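 GH3.TRE-Luc rat pituitary cells carrying a TRE-luciferase reporter were treated with compound plus 1 nM T3 (final) for 23.5 h at 37 °C. Viability was then read in the same wells by CellTiter-Fluor fluorescence after a further 30 min.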

[8] = molecular target: Androgen receptor (Homo sapiens) (UniProt P10275); test: qHTS assay to identify small molecule antagonists of the androgen receptor (AR) signaling pathway using the MDA cell line (AID 743042; further: nearly all actives have a fitted effect of over 55% in size)
Method in brief: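 MDA-kb2 cells (human breast carcinoma, stably carrying an MMTV-luciferase reporter responsive to AR and GR) were plated at 3,000 cells/well and preincubated 5 hr at 37C, then given compound plus R1881 agonist for 16 h. ONE-Glo luminescence was read.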

[9] = molecular target: Androgen receptor (Homo sapiens) (UniProt P10275); test: qHTS assay to identify small molecule agonists of the androgen receptor (AR) signaling pathway using the MDA cell line (AID 743040; further: nearly all actives have a fitted effect of over 20% in size)
Method in brief: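 Cell-based luciferase reporter: MDA-kb2, MMTV promoter (AR + GR response elements). 16 h compound exposure at 37C; ONE-Glo, 30 min RT, luminescence.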

Measured: Potency

Androgen receptor (Homo sapiens), sequence (P10275 whole entry, looked up): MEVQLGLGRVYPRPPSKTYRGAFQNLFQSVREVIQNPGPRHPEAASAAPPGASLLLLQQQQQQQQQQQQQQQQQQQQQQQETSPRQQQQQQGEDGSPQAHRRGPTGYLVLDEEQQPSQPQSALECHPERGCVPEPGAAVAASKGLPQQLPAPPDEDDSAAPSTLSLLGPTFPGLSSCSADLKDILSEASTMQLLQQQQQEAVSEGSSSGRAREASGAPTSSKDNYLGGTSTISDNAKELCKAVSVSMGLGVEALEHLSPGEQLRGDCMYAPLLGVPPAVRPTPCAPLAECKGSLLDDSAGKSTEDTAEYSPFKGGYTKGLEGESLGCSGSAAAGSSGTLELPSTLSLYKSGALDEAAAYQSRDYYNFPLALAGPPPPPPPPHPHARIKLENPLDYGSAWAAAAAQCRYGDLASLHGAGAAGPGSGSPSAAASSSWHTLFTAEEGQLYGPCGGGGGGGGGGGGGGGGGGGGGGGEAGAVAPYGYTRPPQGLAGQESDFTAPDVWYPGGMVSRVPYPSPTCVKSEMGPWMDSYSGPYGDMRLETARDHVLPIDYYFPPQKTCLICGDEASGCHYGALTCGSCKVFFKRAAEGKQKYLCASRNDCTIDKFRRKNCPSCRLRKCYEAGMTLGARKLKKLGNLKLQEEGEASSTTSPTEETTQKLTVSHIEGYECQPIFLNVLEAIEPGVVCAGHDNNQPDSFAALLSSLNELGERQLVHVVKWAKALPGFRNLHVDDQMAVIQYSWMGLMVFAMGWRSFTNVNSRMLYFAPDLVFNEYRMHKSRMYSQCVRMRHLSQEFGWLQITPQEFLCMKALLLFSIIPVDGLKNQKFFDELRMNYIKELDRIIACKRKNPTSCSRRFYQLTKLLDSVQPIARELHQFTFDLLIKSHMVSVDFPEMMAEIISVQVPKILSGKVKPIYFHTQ

CCN(CC)CCNC(=O)c1cc(Cl)c(N)cc1OC
not listed: [8] | [9]
inactive: all other assays above

Cc1ccc(S(=O)(=O)NC(=O)NC2CCCCC2)cc1
not listed: [8] | [9]
inactive: all other assays above

O=C(O)CCCc1c[nH]c2ccccc12
not listed: [8] | [9]
inactive: all other assays above

CC(=O)OCC(C)C
not listed: [7] | [9]
inactive: all other assays above

CC(C)COC(=O)COc1cc(Cl)c(Cl)cc1Cl
not listed: [8] | [9]
inactive: all other assays above

Cc1ccc2c(c1)CCCN2
not listed: [7] | [8] | [9]
inactive: all other assays above

CC(C)(O)CCc1ccccc1
not listed: [8] | [9]
inactive: all other assays above

CCCCCCCCCCCCCOC(=O)CCSCCC(=O)OCCCCCCCCCCCCC
not listed: [7] | [8] | [9]
inactive: all other assays above

CCCCCCCCCCCCCCN(C)C
not listed: [8] | [9]
inactive: all other assays above

O=C(O)c1ccc(O)cc1O
not listed: [8] | [9]
inactive: all other assays above

CSCC[C@H](NC(=O)[C@H](Cc1c[nH]c2ccccc12)NC(=O)CCNC(=O)OC(C)(C)C)C(=O)N[C@@H](CC(=O)O)C(=O)N[C@@H](Cc1ccccc1)C(N)=O
not listed: [7] | [8] | [9]
inactive: all other assays above

CCCCCC
not listed: [8] | [9]
inactive: all other assays above

CCCCCCOC(=O)CCCCC
not listed: [8] | [9]
inactive: all other assays above

CC(C(=O)O)c1ccc(C(=O)c2cccs2)cc1 (stereo unspecified)
not listed: [8] | [9]
inactive: all other assays above

COc1ccc(-n2nc(C(F)F)cc2-c2ccc(S(C)=O)cc2)cc1 (stereo unspecified)
active: [2] 61.1 µM | [3] 30.6 µM | [4] 54.5 µM
inactive: [1] | [5] | [6] | [7]

SCCc1cnccn1
not listed: [8] | [9]
inactive: all other assays above

CCCCC(CC)COS(=O)(=O)O (stereo unspecified)
not listed: [7] | [8] | [9]
inactive: all other assays above

Cc1ccc2nc(N)[nH]c(=O)c2c1Sc1ccncc1
inactive: [1] | [5] | [6]
active: [2] 1.88 µM | [3] 0.944 µM | [4] 0.596 µM

c1ccc2sc(SSc3nc4ccccc4s3)nc2c1
not listed: [8] | [9]
inactive: all other assays above

CC1=C2[C@@H]([C@H](C)CC[C@H]2/C=C(\C)C(=O)O)[C@H](O)C1
not listed: [8] | [9]
inactive: all other assays above

CN(C)CC/C=C1\c2ccccc2Sc2ccc(Cl)cc21
inactive: [1] | [9]
active: [2] 3.76 µM | [3] 16.8 µM | [4] 10.6 µM | [6] 27.8 µM | [7] 11.9 µM

Cc1ccc(N(CCO)CCO)cc1
not listed: [8] | [9]
inactive: all other assays above

CCO[Si](C)(CCCOCC1CO1)OCC (stereo unspecified)
active: [2] 13.7 µM | [3] 7.7 µM | [4] 27.3 µM
inactive: [1] | [5] | [6] | [7]

CC[C@H]1OC(=O)[C@H](C)[C@@H](O[C@H]2C[C@@](C)(OC)[C@@H](O)[C@H](C)O2)[C@H](C)[C@@H](O[C@@H]2O[C@H](C)C[C@H](N(C)C)[C@H]2O)[C@](C)(O)C[C@@H](C)C(=O)[C@H](C)[C@@H](O)[C@]1(C)O
not listed: [8] | [9]
inactive: all other assays above

CSSc1ccoc1C
inactive: [1] | [5] | [6] | [7]
active: [2] 19.2 µM | [3] 34.2 µM | [4] 19.2 µM

CN1CCCN(C(c2ccccc2)c2ccc(Cl)cc2)CC1 (stereo unspecified)
active: [2] 9.44 µM | [3] 11.9 µM | [4] 18.8 µM | [7] 6.68 µM
not listed: [5]
inactive: all other assays above

CCC1CCC(CCC(=O)O)C1 (stereo unspecified)
not listed: [6] | [8] | [9]
inactive: all other assays above

N[C@@H](Cc1cc(I)c(O)c(I)c1)C(=O)O
not listed: [8] | [9]
inactive: all other assays above

CC1CCCO1 (stereo unspecified)
not listed: [8] | [9]
inactive: all other assays above

CC12CC3CC(C)(C1)CC(N)(C3)C2
active: [2] 26.6 µM | [3] 29.8 µM | [4] 29.8 µM | [7] 29.8 µM
inactive: [1] | [5]

CC[C@H]1OC(=O)[C@H](C)[C@@H](O[C@H]2C[C@@](C)(OC)[C@@H](O)[C@H](C)O2)[C@H](C)[C@@H](O[C@@H]2O[C@H](C)C[C@H](N(C)C)[C@H]2O)[C@](C)(O)C[C@@H](C)/C(=N\OCOCCOC)[C@H](C)[C@@H](O)[C@]1(C)O
inactive and 8.07 µM (active): [3]
inactive and 32.1 µM (active): [7]
inactive: [1] | [5] | [6]
inactive and 14.3 µM (active): [2] | [4]

COc1ccc(C)cc1
not listed: [8] | [9]
inactive: all other assays above

CCSC(=O)N(CC)CC
not listed: [8] | [9]
inactive: all other assays above

CC(C)Cc1ccc(CC(=O)O)cc1
not listed: [8] | [9]
inactive: all other assays above

O=C(O)CN1C(=O)c2cccc3cccc(c23)C1=O
not listed: [8] | [9]
inactive: all other assays above

O=C(NC(Cc1cc(=O)[nH]c2ccccc12)C(=O)O)c1ccc(Cl)cc1 (stereo unspecified)
not listed: [8] | [9]
inactive: all other assays above

CCCCCCCCCCCCCCCC(=O)OCC
not listed: [8] | [9]
inactive: all other assays above

CCOC(=O)c1c(N)sc2c1CCN(Cc1ccccc1)C2
inactive: [1] | [5] | [6] | [7]
active: [2] 29.8 µM | [3] 29.8 µM | [4] 26.6 µM

CCC(=O)OCc1ccc(OC)cc1
not listed: [8] | [9]
inactive: all other assays above

CC(=O)N[C@@H](Cc1ccc(O)cc1)C(=O)O
not listed: [8] | [9]
inactive: all other assays above

CC(=O)OCCC1CCCCC1
not listed: [8] | [9]
inactive: all other assays above

CC(C)N(C)C
not listed: [8] | [9]
inactive: all other assays above

CC(=O)OCC1=C(C(=O)O)N2C(=O)[C@@H](NC(=O)CSc3ccncc3)[C@H]2SC1
not listed: [8] | [9]
inactive: all other assays above

CCCCCCC(CO)CCCC (stereo unspecified)
not listed: [8] | [9]
inactive: all other assays above

CC(C)c1ccc(C(=O)N=C(N)N)cc1S(C)(=O)=O
not listed: [8] | [9]
inactive: all other assays above

COc1cc(NS(=O)(=O)c2ccc(N)cc2)nc(C)n1
not listed: [8] | [9]
inactive: all other assays above

O=[N+]([O-])C1(Br)COCOC1
inactive: [1] | [6]
active: [2] 12.2 µM | [3] 21.7 µM | [4] 21.7 µM

CC(C)N=C=NC(C)C
not listed: [8] | [9]
inactive: all other assays above

Cc1cc([N+](=O)[O-])ccc1N
not listed: [8] | [9]
inactive: all other assays above

CCN(CC)CCOc1ccccc1C(=O)CCc1ccccc1
active: [2] 11.9 µM | [3] 26.6 µM | [4] 26.6 µM
inactive: [1] | [6]

COC(OC)OC
not listed: [8] | [9]
inactive: all other assays above

Cc1cccc(C)c1NC(=O)c1cc(S(N)(=O)=O)c(Cl)cc1O
not listed: [8] | [9]
inactive: all other assays above

CCOCCC(=O)OCC
not listed: [8] | [9]
inactive: all other assays above
